Screens as filed in PubChem BioAssay.
Sampled rows, rich in hits. Any-hit rate of the full collection: about 8%.
HT1080NT lethal – kills 2HG-producing HT-1080-NT fibrosarcoma cells; HT-1080-NT fibrosarcoma viability, CellTiter-Glo ATP luminescence, 48 h; Potency, µM (series often up to 46.1 µM), usual class: cytotoxic; 360,000 tested, 1.6% active;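 note: NT is the 2HG producing partner of a matched IDH1 knockdown line; nearly all actives have a fitted effect of over 55% in size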
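750 cells/well, RPMI + 5% FBS; 2 h settle, compound pin-transfer, 48 h at 37 degrees C. CellTiter-Glo 10 min RT, luminescence. Normalized to DMSO and media-only wells.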
HT1080 IDH1KD tx – HT-1080 IDH1 knockdown cell toxicity (counter line). 360,000 tested, 2% active. HT-1080 IDH1 knockdown viability, ATP luminescence, 48 h. Potency, µM (titrated, usually from 46.1 µM), usual class: cytotoxic
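Assay cells: HT-1080 with IDH1 knockdown, 750 per well, RPMI/5% FBS. Exposure: 48 h at 37 °C following 2 h pre-incubation. Read: CellTiter-Glo luminescence; fitted concentration-response, curve class assigned.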
KB-3-1 cytotox – kills parental KB-3-1 adenocarcinoma cells; KB-3-1 viability, CellTiter-Glo ATP luminescence, 72 h; Potency, µM (top dose mostly 46.1 µM), usual class: cytotoxic; 400,000 tested, 1.4% active; note: nearly all actives have a fitted effect of over 60% in size
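Parental KB-3-1 viability, qHTS format: 72 h compound exposure, 37 °C; CellTiter-Glo; media-only wells and DMSO plates as controls; concentration-effect fits on corrected data.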
MCF10A rereplic – induces DNA re-replication in MCF 10a normal breast cells. Potency, µM (series often up to 46.1 µM), most hits filed as activators. AID 624296. 350,000 tested, 2.9% active. MCF 10A DNA re-replication, Hoechst nuclear intensity, 48 h; note: nearly all actives have a fitted effect of over 50% in size
KB-V1 MDR tox – KB-V1 MDR subline cytotoxicity; KB-V1 MDR cells viability, CellTiter-Glo, 72 h; Potency, µM (titrated, usually from 46.1 µM), most hits filed as cytotoxic; 400,000 tested, 3.4% active; AID 1347076; note: nearly all actives have a fitted effect of over 60% in size
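Cytotoxicity via CellTiter-Glo luminescence after 72 h compound exposure at 37 degrees C. Cells: drug-selected KB-V1 line, DMEM phenol-red free plus 10% FBS. Compounds tested at multiple concentrations; normalized data fitted to concentration-effect curves.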
SW480 rerep – inducers of DNA re-replication in SW480 colon cancer cells; SW480 DNA re-replication, Hoechst DNA content imaging, 48 h; 340,000 tested, 1.8% active; Potency, µM (titrated, usually from 46.1 µM), most hits filed as activators; note: nearly all actives have a fitted effect of over 55% in size
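Image-based DNA-content assay: after two days of treatment, nuclei were labelled with the DNA dye Hoechst and imaged, and hits were compounds raising the count of nuclei showing high fluorescence intensity.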
Of the large screens only hits and unclear results are named; the others gave an inactive call. Calls come from the whole dose curve; as a rule, active = well fitted curve in the direction sought with a large enough effect; inconclusive = small, poorly fitted or top-dose-only effect, or another doubt; inactive = no such curve, though single readings can be large; an effect the other way counts as inactive or inconclusive.

CC1=NN(c2ccc(Cl)cc2)C(=O)C1C(c1ccccc1O)c1c(C)[nH]n(-c2ccc(Cl)cc2)c1=O (stereo not drawn)	HT1080NT lethal 23.1µM, HT1080 IDH1KD tx inconclusive, MCF10A rereplic inconclusive, KB-V1 MDR tox inconclusive
O=C1CSC(c2ccccc2F)N1c1ccccc1 (stereo not drawn)	none
O=C(c1cc(-c2ccc(Cl)cc2)nc2ccccc12)N1CCC1	none
Cc1ccc(C)c(-n2[nH]c3c4c(ccc3c2=O)C(=O)c2ccccc2C4=O)c1	KB-3-1 cytotox inconclusive, MCF10A rereplic 18µM, KB-V1 MDR tox inconclusive
COc1ccc(CCNC(=O)CSc2cc(=O)[nH]c(N)n2)cc1OC	none
Cc1nn(CC(=O)Nc2ccc3c(c2)CCC3)c(C)c1[N+](=O)[O-]	KB-V1 MDR tox 18µM
Cc1cc(O)c(Oc2cc(C)cc(O)c2O)c(O)c1	HT1080NT lethal inconclusive, HT1080 IDH1KD tx inconclusive, SW480 rerep 18.4µM
CCOC(=O)[C@]12CCCC=C1N(Cc1ccc3c(c1)OCO3)C(=O)[C@H](CC(=O)NCc1cccc(C(F)(F)F)c1)C2	HT1080NT lethal 10.3µM, HT1080 IDH1KD tx 16.4µM, KB-V1 MDR tox inconclusive (no result: MCF10A rereplic, SW480 rerep)
COc1cccc2c1OC1(CCN(C(C)C)CC1)N1N=C(c3cccnc3)CC21 (stereo not drawn)	none
Cc1ccccc1N1C(=O)C(Oc2ccc(Cl)cc2)C1CNC(C)(C)C (stereo not drawn)	KB-V1 MDR tox 5.8µM, SW480 rerep inconclusive
Cc1cc(-n2c(C)cc(C(=O)COc3cccnc3[N+](=O)[O-])c2C)no1	KB-3-1 cytotox inconclusive, MCF10A rereplic 7.3µM, KB-V1 MDR tox 16µM, SW480 rerep 8.2µM
Cc1cc(C)c2cc(C#N)c(NCCCNC(=O)CCC(=O)O)nc2c1	KB-V1 MDR tox inconclusive
CCn1cc(CN(C)S(=O)(=O)c2cccc([N+](=O)[O-])c2)cn1	none
O=C(Cc1ccccc1)NCC(=O)N/N=C/c1ccc([N+](=O)[O-])s1	HT1080 IDH1KD tx inconclusive, KB-3-1 cytotox inconclusive, KB-V1 MDR tox inconclusive, SW480 rerep 15µM
C#CCn1c(=NC(=O)c2ccc(Cl)s2)sc2cccc(OC)c21	MCF10A rereplic 18µM
Fc1ccccc1NC(=S)N/N=C/c1ccccc1Br	HT1080NT lethal 7.1µM, HT1080 IDH1KD tx 7.1µM, MCF10A rereplic inconclusive, SW480 rerep 18µM
O=C(NCCCN1CCN(c2cccc(Cl)c2)CC1)C1(S(=O)(=O)c2ccc(Cl)cc2)CC1	KB-3-1 cytotox inconclusive, MCF10A rereplic inconclusive, SW480 rerep inconclusive
CNc1nc(N/N=C/c2cc3c(cc2[N+](=O)[O-])OCO3)nc(Nc2ccccc2)n1	HT1080NT lethal inconclusive, HT1080 IDH1KD tx inconclusive, MCF10A rereplic inconclusive, KB-V1 MDR tox 16µM
Cc1ccc(-c2csc3nc[nH]c(=S)c23)cc1C	HT1080NT lethal inconclusive, HT1080 IDH1KD tx 20.6µM, KB-3-1 cytotox inconclusive, MCF10A rereplic inconclusive, KB-V1 MDR tox 13µM, SW480 rerep inconclusive
COc1ccc(NC(=O)CCN2C(=O)[C@@H]3[C@H](C2=O)[C@H]2C=C[C@@H]3C2)cc1	HT1080NT lethal 18µM, HT1080 IDH1KD tx inconclusive
CC(=O)N1N=C(c2ccc3nccnc3c2)CC1c1ccccc1 (stereo not drawn)	none
Cc1cc(NC(=O)c2ccccc2)cc(NC(=O)c2ccccc2)c1C	none
COc1ccc(N2CCN(c3ncnc4c3[nH]c3ccccc34)CC2)cc1	none
CC1CC2(C)C(=CC1=O)CCC1C2C(O)CC2(C)C1CCC2(O)C(=O)CO (stereo not drawn)	none
Cc1ccc(SCC(=O)NC(=O)c2ccccc2Br)c(C)c1	none
